The values that follow come from PubChem BioAssay AID504707 (The Scripps Research Institute Molecular Screening Center, 2011).

Screen size: about 340,000 compounds; about 280 (0.082%) were called active.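 How the source made its calls: active means percent activation above the mean of all tested compounds plus 3 SD (cut at about 19% in these data); inactive means the rest.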 Shown is part of a subset that was picked to be rich in actives.

For this test, the target named is cAMP-dependent protein kinase type I-alpha regulatory subunit (Bos taurus) + cAMP-dependent protein kinase catalytic subunit beta (Mus musculus) (UniProt P00514+P68181). The test is described as follows: activators of PKA-R1A holoenzyme, primary screen, biochemical, fluorescence polarization, Cy5-IP20, bovine R1A, mouse PKAc (AID 504707).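 Further: higher means more PKAc released from R1A so a rise in polarization.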 The following applies: PKA-R1A dissociation, at 11.4 µM, stronger effect = higher value, scaled: DMSO 0%, 113 µM cGMP 100%. In general terms: In fluorescence polarisation assays a small probe gives low polarisation when free and higher when bound to something large.
Turning to `C[C@H]1CN([C@@H](C)CO)C(=O)CCCn2cc(nn2)CO[C@@H]1CN(C)C(=O)Nc1ccccc1`, the activation is -15.3% (inactive).

Consider `Cc1ccc2nsnc2c1NC(=O)c1ccccc1[N+](=O)[O-]`, for which the activation is -6.39% (inactive). In the case of `CCOC(=O)c1c(NC(=S)SC)sc(C(=O)N2CCc3ccccc3C2)c1C` it was -7.69% (inactive); in that of `O=C(CSc1ccc(Cl)cc1)NC1CC1`, -0.65% (inactive); in that of `COc1ccc([C@H]2C[C@@H](n3cc(COC(=O)c4ccccc4)nn3)[C@H](O)CN2C(=O)c2cccs2)cc1`, -9.97% (inactive). As to `COc1ccc(N)cc1NC(=O)CN1CCOCC1`, the activation is 8.37% (inactive). The result for `CCC(Oc1ccccc1C)C(=O)Nc1ccc(S(=O)(=O)Nc2cc(C)on2)cc1` (stereo not drawn) reads 20.4% (active).

Take `Cc1ccc(-c2ccc(CN3C(C(C)C)C(=O)N(Cc4cn(CCC5OCCCO5)nn4)CCS3(=O)=O)cc2)cc1` (stereo not drawn): the activation is -3.03% (inactive).

For the molecule `C[C@H]1CN([C@@H](C)CO)C(=O)c2cc(-c3ccccc3F)cnc2O[C@H]1CN(C)C(=O)C1CCOCC1`, the activation is -7.74% (inactive). The result for `CCc1nnc(NC(=O)c2ccco2)s1` reads -1.79% (inactive); that for `CCCCCCNC(=O)O[C@]12C[C@@H](C(=O)OC)[C@@H](C(=O)OC)C[C@@]1(O)CN(S(=O)(=O)c1ccc(C)cc1)C2`, -13.7% (inactive).

In the case of `C[C@@H]1CN([C@H](C)CO)S(=O)(=O)c2ccc(C#CC3CCCCC3)cc2O[C@H]1CN(C)C(=O)Cc1ccncc1`, the activation was -5.17% (inactive).

As for `Cc1ccc(Cc2c(-c3ccccc3)nc3ccc(Cl)cn23)cc1`, the activation was -1.62% (inactive). Turning to `CCOC(=O)c1nc(-c2ccc3c(c2)OCO3)[nH]c1C`, the activation is -2.48% (inactive). The result for `O=C(COc1ccc(S(=O)(=O)N2CCCC2)cc1[N+](=O)[O-])N1CCCCC1` reads -0.2% (inactive). The result for `CCOC(=O)c1cnc(SC)nc1Sc1ccc(Cl)cc1Cl` reads -0.11% (inactive). The result for `O=C(NCC(F)(F)F)c1ccc(S(=O)(=O)NCCc2ccc3c(c2)OCCO3)cc1` reads -0.03% (inactive); that for `CCc1cc(C(=O)N(CC)CC(=O)Nc2c(F)cccc2F)sc1C`, 2.41% (inactive); that for `COc1ccc(CN2C(=O)C(CC(=O)NC3CCCCC3)CC(C(=O)N3CCOCC3)=C2C)cc1` (stereo not drawn), 1.08% (inactive).

Take `CC(=O)Nc1ccc2c3c(ccc([N+](=O)[O-])c13)CC2`: the activation is 1.42% (inactive). In the case of `CC(C)c1cc(C(=O)N(C)C2CCCN(Cc3ccccc3F)C2)n(C)n1` (stereo not drawn) it was -3.3% (inactive); in that of `Cc1cccc(C(=O)OCC(=O)Nc2sccc2C(N)=O)c1C`, 3.56% (inactive); in that of `CSCCC1NC(=O)N(CC(=O)Nc2cccc(S(=O)(=O)N3CCCCCC3)c2)C1=O` (stereo not drawn), 4.33% (inactive).

On to `CC1CC(NC(=S)N(C)C)CC(C)(C)C1` (stereo not drawn), for which the activation is 7.75% (inactive). Take `CCOC(=O)c1cnn2c(SC)ncnc12`: the activation was 1.57% (inactive). The result for `Cc1ccc(C(=O)OCC(=O)N2CC(C)CC(C)C2)cc1S(=O)(=O)N1CCCCC1` (stereo not drawn) reads 2.86% (inactive); that for `Cc1cccc(N(CC(=O)N2CCCC2)S(C)(=O)=O)c1C`, -6.73% (inactive). The result for `NC1=CC(=O)C(=O)c2cccnc21` reads 0.52% (inactive); that for `CCC(=O)N1CCc2cc(S(=O)(=O)CCC(=O)N3CCN(c4ccccc4F)CC3)ccc21`, 2.69% (inactive); that for `CC(C)n1ncc2c(C(=O)N3CCN(Cc4cccs4)CC3)cc(C3CC3)nc21`, 1.11% (inactive). In the case of `NS(=O)(=O)c1ccc(CNC(=O)c2cc(S(=O)(=O)N3CCOCC3)ccc2N2CCCC2)cc1` it was -1.96% (inactive). On to `CC1(c2cccc(Br)c2)NC(=O)N(CC(=O)NCCC2=CCCCC2)C1=O` (stereo not drawn), for which the activation is -3.47% (inactive).

Regarding `CN(C(=O)CSc1nnc(Nc2ccccc2)s1)C1CCS(=O)(=O)C1` (stereo not drawn), the activation was 19.6% (active). The result for `O=C(CN1C(=O)NC2(CCc3ccccc32)C1=O)NC1CCCCC1` (stereo not drawn) reads -0.6% (inactive); that for `CCOc1ccc(C2NC(=S)NC3=C2CCc2ccccc23)cc1` (stereo not drawn), -2.38% (inactive). With `O=C(NCc1nnnn1-c1ccc(Cl)cc1)c1ccc2c(c1)OCO2`, the activation is 4.42% (inactive). As for `COc1ccc(NC(=O)C[C@H]2C(=O)N(CCc3ccccc3)C[C@@H]2C)cc1`, the activation is -0.95% (inactive). Take `COc1ccc(S(=O)(=O)N(C)C)cc1NC(=O)COC(=O)c1n[nH]c2ccccc12`: the activation was 0.55% (inactive).

With `O=C(COc1ccc(Br)cc1)OCC(=O)c1ccc[nH]1`, the activation was -8.33% (inactive).

Take `O=C(ON=C1CCN(S(=O)(=O)c2ccccc2)CC1)c1ccc(Cl)cc1`: the activation was 6.75% (inactive). On to `CCN(CC)C(=O)C1=C(C)N(Cc2ccc(C(C)(C)C)cc2)C(=O)C(CC(=O)NCc2cccc3ccccc23)C1` (stereo not drawn), for which the activation was -15.8% (inactive).

As to `CC(=O)Nc1ccc(C=CC(=O)c2ccc([N+](=O)[O-])cc2)cc1`, the activation is 4.15% (inactive). The result for `C[C@H]1CN([C@@H](C)CO)C(=O)CCCn2cc(nn2)CO[C@@H]1CN(C)S(=O)(=O)c1ccc(-n2cccn2)cc1` reads 4.21% (inactive); that for `O=C(C[C@H]1C[C@@H]2c3cc(NC(=O)C4CCC4)ccc3O[C@@H]2[C@H](CO)O1)NC1CCCCC1`, -5.02% (inactive); that for `C[C@@H]1CN([C@H](C)CO)C(=O)CCCn2cc(nn2)CO[C@H]1CN(C)S(C)(=O)=O`, -6.01% (inactive). The result for `Cc1onc(-c2ccccc2)c1-c1nnc(COC(=O)c2ccc(N(C)C)cc2)o1` reads 11.8% (inactive); that for `CN(C)c1ccc(NC(=O)CSc2n[nH]c(-c3ccco3)n2)cc1`, 7.46% (inactive). Consider `C[C@H]1CN([C@@H](C)CO)C(=O)CCCn2nncc2CO[C@@H]1CN(C)S(=O)(=O)c1cccc(C#N)c1`, for which the activation was -0.38% (inactive).
